Results filed as inconclusive are left out. Unmarked numbers belong to inactive results. Activity calls are given as the source filed them. The call rests on the fitted dose curve; in most records, active means well fitted activation curve with a large enough effect; inconclusive means small, poorly fitted or top-dose-only effect; inactive means flat fitted curve, though single readings scatter. Square brackets hold non-standard residues; d marks the D form. Peptide text beside a SMILES is read from it. ξ: configuration not given here. ξL = CC(C)CC(N)C(=O)O
Assay: qHTS for Hypoxia signaling pathway (HIF-1) agonists against the NCATS CANVASS Library (AID 1347375); further: 0% is about no effect
Conditions: HRE-bla ME-180 cells, HIF-1 beta-lactamase reporter, 17 h; series mostly up to 38.3 µM; activation: at the top concentration
Description: Natural products and their derivatives continue to be wellsprings of nascent therapeutic potential. However, many laboratories have limited resources for biological evaluation, leaving their previously isolated or synthesized compounds largely or completely untested. To address this issue, the Canvass library of natural products was assembled (https://tripod.nih.gov/canvass), in collaboration with academic and industry researchers, for quantitative high-throughput screening (qHTS) across a diverse set of cell-based and biochemical assays. The pure (>85% purity by liquid chromatography/mass spectrometry [LC/MS]) Canvass library of 346 natural products were submitted by 45 academic laboratories and companies around the world. We collected pure natural products to circumvent deconvolution and structure elucidation due to time and resource limitations. The library was formatted into 1536-well plates and evaluated in 50 qHTS (in an 11-pnt concentration series) bioassays with broad scope of disease-relevant mechanisms. The resulting data set from 50 different assays was then systematically analyzed to identify overall trends and specific natural products with interesting biological activities. Reported herein are the results of each individual qHTS and their corresponding assay protocol. During hypoxic conditions, the cellular responses are regulated in large part through the activation of the heterodimeric transcription factor called hypoxia-inducible factor-1 (HIF-1). The assay used is a beta-lactamase reporter gene under control of the hypoxia responsive element (HRE) that has been stably integrated into ME-180 cells. This assay identifies inducers of the HIF-1-signaling pathway. The cytotoxicity of the compound library against HRE-bla ME-180 cell line was tested in parallel by measuring cell viability using CellTiter-Glo assay (Promega, Madison, WI) in the same assay wells. The compounds were also tested for auto fluorescence that may interfere with the biological target readout resulting in potential false positives and/or negatives. National Center for Advancing Translational Sciences (NCATS), Rockville, MD National Institute of Health (NIH), Bethesda, Maryland
HIF-1 agonist assay protocol: HRE-bla ME-180 cells were dispensed at 2,000 cells per well in 6 uL of assay medium containing 0.5% dialyzed FBS into black wall/clear-bottom 1536-well plates using a Multidrop Combi (Thermo Scientific, Waltham, MA) dispenser. After the assay plates were incubated at 37C and 5% CO2 for 5 hrs, 23 nL of compounds dissolved in DMSO, positive controls or DMSO only was transferred to each well of the assay plate using a Pintool station (Kalypsys, San Diego, CA). The assay plates were incubated at 37C and 5% CO2 for 17 hrs. One uL of LiveBLAzerTM B/G FRET substrate (CCF4-AM) (Life Technologies) was added to each well using a Flying Reagent Dispenser (Aurora Discovery, San Diego, CA). After 2 hr incubation at room temperature, fluorescence intensity (405 nm excitation, 460 nm and 530 nm emissions) was measured using an Envision plate reader (PerkinElmer, Shelton, CT). To assess cell viability (and for data normalization), 4uL of CellTiter-Glo (Promega) was added to the assay plate using the BioRAPTR dispenser and incubated at room temperature for 30 min. Luminescence signal was obtained using the ViewLux microplate reader (PerkinElmer) using a clear emission mirror, and a 15 sec exposure time, 1x binning settings.

| Structure (SMILES) | activation | outcome |
| --- | --- | --- |
| COC(=O)c1cc2cc3c(c(O)c2c(=O)o1)OC1(CC3)CC2=C(O1)C(=O)c1c(O)c(OC)cc(OC)c1C2=O (stereo not given) | 6.21% | – |
| C=C[C@@]1(C)CC[C@@H]([C@H](C)C(C)=O)O1 | -0.758% | – |
| CO[C@H]1[C@@H](OC(=O)/C(C)=C\[C@@H]2O[C@@H]2[C@H]2O[C@H]2C)[C@H](O)[C@H](OCC23C[C@@H]4[C@H](C)CC[C@H]4C4(C=O)CC2C=C(C(C)C)C34C(=O)O)O[C@@H]1C (stereo not given in full) | -2.21% | – |
| CC(C)C[C@@H]1c2c(O)c(C=O)c(O)c(C=O)c2O[C@]2(C)C=C[C@@H](C(C)C)C[C@H]12 | -2.78% | – |
| C/C(=C\[C@H](C)C(=O)/C=C/CC1CC(=O)NC(=O)C1)[C@@H]1OC(=O)/C=C/CC/C=C/C[C@@H](O)[C@@H]1C | 5.5% | – |
| C/C(=C\CC[C@@H](C)[C@H]1CC[C@]2(C)C3=CCC4C(C)(C)[C@@H](O)C[C@@H](O)[C@]4(C)C3[C@H](O)C[C@@]12C)CO (stereo not given in full) | -2.27% | – |
| CC(C)=CCC[C@]1(C)[C@H]2CC(=O)[C@@]3(CO3)[C@@H]1C2 | -0.957% | – |
| COc1cc(C2OCC3C(c4ccc(O)c(OC)c4)OCC23)ccc1O (stereo not given) | -1.39% [at 7.64 µM] | – |
| C/C(=C\[C@H](C)C(=O)C[C@H](O)CC1CC(=O)NC(=O)C1)[C@@H]1OC(=O)CCCC/C=C/C[C@@H](O)[C@@H]1C | 3.32% | – |
| C/C=C(/C)c1c(Cl)c(O)c(C)c2c1Oc1c(Cl)c(O)c(Cl)c(C)c1C(=O)O2 | -1.45% | – |
| [C-]#[N+][C@@]12C(=O)[C@@H]3[C@@H](O[C@@]4(C(=O)N(C)c5cccc1c54)C3(C)C)C(=O)[C@@]2(C)C=C | 7.3% | – |
| CC(=O)O[C@H]1c2ccccc2-c2c3c(cc4c2[C@@H]1N(C(C)=O)CC4)OCO3 | 5.07% | – |
| C/C(=C\[C@H](C)C(=O)/C=C/CC1CC(=O)NC(=O)C1)[C@@H]1OC(=O)CCCC/C=C/[C@H](O)[C@@H](O)[C@@H]1C | -0.573% | – |
| C=CC(CCCCC)C1C(=O)NC(=O)C1C(=O)C1C(/C=C/C)C=CC2CC(C(=O)O)CC(C)C21 (stereo not given) | 1.84% | – |
| C=C[C@@](C)(O)CC[C@@H]1[C@@]2(C)CCCC(C)(C)[C@@H]2CC[C@@]1(C)O | 1% | – |
| CC[C@@H](c1cc(OC)c(OC)cc1OC)[C@H](C)[C@@H](/C(C)=C/c1cc(OC)c(OC)cc1OC)c1cc(OC)c(OC)cc1OC | – | inactive |
| CC(=O)Oc1cc2c(c(OC(C)=O)c1C1CCc3cc(Cl)c(Cl)n31)C(=O)n1c-2cc(Cl)c1Cl (stereo not given) | 10.7% | – |
| Oc1ccc(C2Oc3cc(O)c4c(c3[C@@H]2c2cc(O)cc(O)c2)[C@H]2C(c3ccc(O)cc3)c3c(O)cc5c(c3[C@H]2C4c2ccc(O)cc2)[C@H](c2cc(O)cc(O)c2)C(c2ccc(O)cc2)O5)cc1 (stereo not given in full) | 7.73% | – |
| CC(C)=CCCC(C)(O)[C@H]1CC=C(C)C(O)C1 (stereo not given in full) | -2.81% | – |
| O=C1CC2OCC=C3CN4C5CC3C2[C@@H]2N1c1ccccc1[C@]52C[C@@H]4C1=C[C@H]2C3CC4N(CC[C@@]45c4ccccc4N(C1=O)[C@@H]25)C/C3=C/CO (stereo not given in full) | 2.66% | – |

| Structure (SMILES) | activation | outcome |
| --- | --- | --- |
| COc1cc2ccc(=O)oc2c(O)c1O[C@@H]1O[C@H](CO)[C@@H](O)[C@H](O)[C@H]1O | 13.1% [at 22.9 µM] | – |
| O[C@H]1c2ccccc2-c2c3c(cc4c2[C@@H]1NCC4)OCO3 | 8.2% | – |
| C/C=C/[C@H]1[C@H]2C(=O)c3c(O)c(C)c(O)c(C)c3[C@]1(C(=O)O)C(=O)C=C2C | 2.16% | – |
| CC[C@H]1[C@H](C)[C@H](c2cc(OC)c(OC)cc2OC)[C@@H](C)[C@H](c2cc(OC)c(OC)cc2OC)[C@@]12C=C(OC)C(=O)C=C2OC | 1.29% | – |
| CC(C)=CC[C@H]1C[C@@]2(CC=C(C)C)C(=O)[C@](CC=C(C)C)(C(=O)C(C(=O)c3ccccc3)=C2O)C1(C)C | 0.483% | – |
| CN1CC[C@@]2([C@@]34CCN(C)[C@@H]3Nc3ccccc34)c3ccccc3N[C@@H]12 | 4.95% | – |
| O=Cc1ccc2n1C[C@]1(OC2)O[C@H](CO)[C@@H](O)[C@@H]1O | -0.775% | – |
| C[C@]12CCC[C@](C)(C(=O)O)[C@@H]1CC[C@@]1(C)c3cocc3CC[C@H]21 | -1.65% | – |
| CC(C)[C@@H]1CC(=O)c2coc3c2[C@H]1C[C@@H](C)C3=O | 2.53% | – |
| C[C@]12CC[C@]3(C1)[C@H](CC2=O)C[C@@H](OC(=O)c1ccccc1)[C@H]1[C@](C)(C(=O)O)CCC[C@@]13C | 1.26% | – |
| C=C1CC[C@@H](O[C@H]2C[C@@](O)([C@H](C)NC(=O)c3[nH]c(C)c(Cl)c3Cl)[C@H](O)[C@@H](C)O2)[C@@H]2C=C[C@H](C)C(/C(O)=C3/C(=O)[C@H](C(C)C)N([C@@H]4O[C@H](C)[C@H](OC(N)=O)[C@H](OC(C)=O)[C@@H]4OC)C3=O)[C@@H]12 (stereo not given in full) | 3.12% | – |
| Cc1occ2c1C(=O)c1c(cc(O)c(O)c1O)C2=O | 16% | – |
| CN1CCc2cc3c(c4c2C1(C)C(=O)c1cc(O)ccc1-4)OCO3 (stereo not given) | 2.04% | – |
| COc1c(O)cc(O)c2c(=O)cc(-c3ccccc3)oc12 | 3.71% | – |
| COc1ccc([C@@H]2c3cc4c(cc3C(=O)C(C)C2C)OCO4)cc1OC (stereo not given in full) | 8.54% | – |
| CCC(C)=C1OC(=O)[C@H](C)[C@H](O)[C@H](Cc2cccnc2)NC(=O)C(NC(=O)c2ncccc2O)C(C)OC1=O (stereo not given in full) | 1.63% | – |
| C[C@@]1(CCC(=O)Nc2c(O)ccc(C(=O)O)c2O)C(=O)C=C[C@]23C[C@H]4C[C@H](O[C@@]4(C)C2)C31 (stereo not given in full) | -1.35% | – |
| C/C(=C\[C@@H](C)CC/C=C/CC/C=C/C(=O)O)[C@H](O)[C@H](C)C(=O)CCCC1CC(=O)NC(=O)C1 | 1.81% | – |
| CC[C@@H](C)[C@H]1NC(=O)C(CC(C)C)NC(=O)[C@@H](CC(C)C)NC(=O)[C@H](Cc2c[nH]c3ccccc23)NC(=O)CNC(=O)[C@@H](CC(N)=O)NC1=O (stereo partly drawn) (cyclo(GW[dL][ξL][dI][dN])) | 10% | – |
| C/C(=C\[C@H](C)C(=O)CCCC1CC(=O)NC(=O)C1)[C@@H]1OC(=O)/C=C/CC/C=C/[C@H](O)[C@@H](O)[C@@H]1C | 2.45% | – |

— PubChem BioAssay (NCATS)
